Results taken from PubChem BioAssay (Tox21).
Where “and” joins values, the source holds several entries; their conditions need not be identical. Equal entries are not always repeated. Records with an inconclusive call do not appear. Entries that show only a call come without a potency. The source holds several records for some structures; these can differ, active in one and inactive in another. Calls of active or inactive are those of the source. Unless noted, the call rests on the fitted dose curve; in most records, active means well fitted curve in the direction sought with a large enough effect in the repeat runs; inconclusive means weak or mixed curves; inactive means no such curve, though single readings can be large; an effect the other way counts as inactive or inconclusive.

Assays:
[1] = qHTS assay to identify small molecule agonists of the progesterone receptor (PR) signaling pathway - cell viability counter screen (AID 1346799; calls by dose curve; further: nearly all actives have a fitted effect of over 45% in size)
Method in brief: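 In parallel with the beta-lactamase readout, cytotoxicity toward PR-UAS-bla HEK293T cells was measured by CellTiter-Glo luminescence following 16 hr compound incubation in 2% charcoal-stripped FBS medium.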

[2] = qHTS assay to identify small molecule agonists of the TGF-beta/Smad signaling pathway - cell viability counter screen (AID 1346829); further: top concentration of the series differs between compounds; nearly all actives have a fitted effect of over 45% in size
Method in brief: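 Luminescence from CellTiter-Glo, read after a 30 min room-temperature incubation, gives cell viability of SBE-bla HEK 293T cells treated 5 hr with compounds at 37 C.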

[3] = qHTS assay to identify small molecule agonists of the TGF-beta/Smad signaling pathway (AID 1346859; active means well fitted activation curve with a large enough effect in the signal ratio in the repeat runs, not every such curve was filed as active; the % refers to the signal ratio; further: series mostly up to about 77 µM)
Method in brief: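 After overnight seeding, SBE-bla HEK 293T cells are dosed with compounds in DMSO and kept 5 hr at 37 C, 5% CO2. LiveBLAzer-type FRET substrate is then applied for 2 hr at room temperature.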

[4] = target: Thyrotropin-releasing hormone receptor (Homo sapiens) (UniProt P34981); experiment: qHTS assay to identify small molecule antagonists of the thyrotropin-releasing hormone receptor (TRHR) signaling pathway (AID 1346877; active means well fitted inhibition curve with a large enough effect in the repeat runs, not every such curve was filed as active; further: series mostly up to about 51 µM)
Method in brief: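 Following an 18 h incubation at 37 °C and a 2 h calcium dye load, TRHR-HEK293 cells were exposed to compound (5 min, room temperature) and challenged with TRH, 1 nM final.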

[5] = target: Thyrotropin-releasing hormone receptor (Homo sapiens) (UniProt P34981); experiment: qHTS assay to identify small molecule agonists of the thyrotropin-releasing hormone receptor (TRHR) signaling pathway (AID 1346891; calls by dose curve;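 further: HEK293 cells expressing TRHR with calcium dye readout; series mostly up to about 58 µM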)
Method in brief: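 Compounds were tested as agonists at 15 concentrations, in triplicate, on TRHR-Hek293 cells; calcium-sensitive dye fluorescence was recorded for 3 min following addition.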

[6] = Human pregnane X receptor (PXR) small molecule agonists, qHTS cell viability counter screen (AID 1346977); further: nearly all actives have a fitted effect of over 50% in size
Method in brief: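 Viability counter screen: CellTiter-Fluor signal in PXR-Luc HepG2 cells, 24hr compound exposure, 37C, 5% CO2.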

[7] = Caspase-3/7 induction in HepG2 cells by small molecules, qHTS assay (AID 1346978); further: nearly all actives have a fitted effect of over 15% in size
Method in brief: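 Wild-type HepG2 cells, 2,000/well, settled 5 hr at 37 C and 5% CO2, then compound-treated for 17 hr; caspase-3/7 activity read by luminescent Caspase-Glo 3/7 after 30 min at room temperature.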

[8] = Caspase-3/7 induction in CHO-K1 cells by small molecules, qHTS cell viability counter screen (AID 1346979); further: nearly all actives have a fitted effect of over 35% in size; further: potency means the concentration at half of the fitted maximal effect
Method in brief: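 Viability readout by fluorescence (CellTiter-Fluor) on wild-type CHO-K1 cells exposed for 16hr at 37C and 5% CO2 to compounds delivered in DMSO; reagent incubated 1hr before reading.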

[9] = Caspase-3/7 induction in CHO-K1 cells by small molecules, qHTS assay (AID 1346980); further: nearly all actives have a fitted effect of over 15% in size
Method in brief: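 Wild-type CHO-K1 cells exposed to compounds for 17hr at 37 C, 5% CO2. Caspase-3/7 activity then measured by Caspase-Glo 3/7 luminescence after 30min at room temperature.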

[10] = Caspase-3/7 induction in HepG2 cells by small molecules, qHTS cell viability counter screen (AID 1346981); further: series mostly up to about 92 µM; nearly all actives have a fitted effect of over 30% in size
Method in brief: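 Viability determined by CellTiter-Fluor fluorescence in HepG2 wells also used for the luminescent Caspase-Glo 3/7 read. Compounds were present for 16 hr at 37 C, 5% CO2 before reagent addition.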

[11] = target: Nuclear receptor subfamily 1 group I member 2 (Homo sapiens) (UniProt O75469); experiment: Human pregnane X receptor (PXR) small molecule agonists, qHTS assay (AID 1346982); further: nearly all actives have a fitted effect of over 35% in size; further: potency means the concentration at half of the fitted maximal effect
Method in brief: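 Compound-induced hPXR transactivation of a CYP3A4 luciferase reporter was scored in HepG2 PXR-Luc cells over 24 hr at 37 C, 5% CO2, by luminescence.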

[12] = target: Acetylcholinesterase (Homo sapiens) (UniProt P22303); experiment: Acetylcholinesterase (AChE) small molecule antagonists: colormetric cell-based qHTS assay (AID 1347395; calls by dose curve; further: nearly all actives have a fitted effect of over 30% in size)
Method in brief: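 Homogeneous whole-cell format. SH-SY5Y cells seeded overnight, dosed with compound (30 min, 37 C, 5% CO2), then given DTNB/acetylthiocholine cocktail for 90 min at 37 C; colorimetric signal.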

[13] = target: Acetylcholinesterase (Homo sapiens) (UniProt P22303); experiment: Acetylcholinesterase (AChE) small molecule antagonists: enzyme-based qHTS assay (AID 1347397; calls by dose curve; further: nearly all actives have a fitted effect of over 55% in size; further: potency means the concentration at half of the fitted maximal effect); settings: Potency: AChE enzyme activity inhibition
Method in brief: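 Enzyme inhibition was scored from DTNB-detected thiocholine formed by recombinant human AChE acting on acetylthiocholine. The 30 min compound preincubation and 10 min substrate reaction were both run at room temperature, with DMSO as vehicle control.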

[14] = target: Acetylcholinesterase (Homo sapiens) (UniProt P22303); experiment: Acetylcholinesterase (AChE) small molecule antagonists: fluorescence cell-based qHTS assay (AID 1347398; calls by dose curve; further: nearly all actives have a fitted effect of over 50% in size; further: potency means the concentration at half of the fitted maximal effect); settings: Potency: AChE activity
Method in brief: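 Endogenous acetylcholinesterase of SH-SY5Y neuroblastoma cells is measured in situ. After overnight attachment and 30 min compound exposure, cells receive acetylthiocholine and Thiolite Green; fluorescence is read after 40 min at room temperature.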

[15] = target: Acetylcholinesterase (Homo sapiens) (UniProt P22303); experiment: Acetylcholinesterase (AChE) small molecule antagonists: enzyme-based qHTS assay with human liver microsomes (AID 1347399; calls by dose curve; further: nearly all actives have a fitted effect of over 60% in size; further: potency means the concentration at half of the fitted maximal effect); settings: Potency: qHTS inhibition
Method in brief: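 Recombinant human AChE (50 mU/mL in the enzyme mix) and human liver microsomes (0.25 mg/mL final) were preincubated with compound and NADPH (0.25 mg/mL final) for 30 min at 37 C. Acetylthiocholine/DTNB was then added; thiocholine was read colorimetrically after 10 min at room temperature.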

[16] = target: Cytochrome P450 2D6 (Homo sapiens) (UniProt P10635); experiment: Cytochrome P450 Family 2 Subfamily D Member 6 (CYP2D6) small molecule antagonists: luciferase reporter qHTS assay (AID 1671196); further: series mostly up to about 120 µM; nearly all actives have a fitted effect of over 50% in size
Method in brief: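 Each well received CYP2D6 with its proluciferin substrate and chemical, sat 10 min, then got NADPH regeneration solution for 1 h at room temperature. Luminescence in RLU served as the activity measure.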

[17] = target: Nuclear receptor subfamily 1 group I member 2 (Rattus norvegicus) (UniProt Q9R1A7); experiment: Rat pregnane X receptor (rPXR) activation by small molecules, qHTS assay (AID 1346983); settings: rPXR luciferase reporter cells, One-Glo luminescence, 24 h; stronger effect = higher value; further: nearly all actives have a fitted effect of over 20% in size
Method in brief: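 Cell-based rPXR activation assay: rPXR cells, 2,000 per well, rested 5hr at 37 C, then exposed to compounds in DMSO for 24 hr at 37 C. Luciferase activity read by One-Glo luminescence after 30 min at room temperature.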

[18] = target: Nuclear receptor subfamily 1 group I member 2 (Homo sapiens) (UniProt O75469); experiment: CYP3A4 induction through human pregnane X receptor (PXR) by small molecules, qHTS assay (AID 1346984); further: nearly all actives have a fitted effect of over 40% in size
Method in brief: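 Readings come from a luciferase reporter: DPX-2 cells, which are HepG2 cotransfected with PXR and a CYP3A4-promoter construct, were exposed to test compounds for 24 h at 37C before One-Glo detection.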

[19] = target: Nuclear receptor subfamily 1 group I member 2 (Homo sapiens) (UniProt O75469); experiment: Human pregnane X receptor (PXR) activation by small molecules, qHTS assay (AID 1346985); further: nearly all actives have a fitted effect of over 40% in size
Method in brief: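 DPX-2 cells (HepG2 co-transfected with a PXR response element and a CYP3A4-promoter luciferase construct) were seeded at 2,000 per well, rested 5 hr at 37C, then exposed to DMSO-dissolved compounds for 24 hr. Activation was read as luciferase luminescence.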

[20] = qHTS assay to identify small molecule antagonists of the TGF-beta/Smad signaling pathway - cell viability counter screen (AID 1346824); further: nearly all actives have a fitted effect of over 50% in size
Method in brief: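 SBE-bla HEK 293T cells, incubated overnight, then compound plus 0.25 ng/mL TGF-beta1 (stock added) for 5 hr at 37 C. Viability was read in the same wells by CellTiter-Glo luminescence after 30 min at room temperature.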

Chain of Nuclear receptor subfamily 1 group I member 2 (Homo sapiens) (O75469 whole entry, looked up): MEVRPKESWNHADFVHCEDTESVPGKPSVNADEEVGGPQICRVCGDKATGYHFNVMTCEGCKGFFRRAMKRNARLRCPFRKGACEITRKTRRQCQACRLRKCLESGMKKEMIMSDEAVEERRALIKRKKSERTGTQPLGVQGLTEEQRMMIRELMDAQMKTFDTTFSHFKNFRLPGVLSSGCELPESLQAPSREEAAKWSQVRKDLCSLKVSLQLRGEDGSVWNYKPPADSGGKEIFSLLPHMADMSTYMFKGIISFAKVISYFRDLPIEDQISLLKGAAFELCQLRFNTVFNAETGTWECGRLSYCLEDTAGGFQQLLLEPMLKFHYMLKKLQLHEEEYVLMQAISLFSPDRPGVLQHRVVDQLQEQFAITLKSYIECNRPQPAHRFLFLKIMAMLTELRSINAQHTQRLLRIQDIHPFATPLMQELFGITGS
Chain of Cytochrome P450 2D6 (Homo sapiens) (P10635 whole entry, looked up): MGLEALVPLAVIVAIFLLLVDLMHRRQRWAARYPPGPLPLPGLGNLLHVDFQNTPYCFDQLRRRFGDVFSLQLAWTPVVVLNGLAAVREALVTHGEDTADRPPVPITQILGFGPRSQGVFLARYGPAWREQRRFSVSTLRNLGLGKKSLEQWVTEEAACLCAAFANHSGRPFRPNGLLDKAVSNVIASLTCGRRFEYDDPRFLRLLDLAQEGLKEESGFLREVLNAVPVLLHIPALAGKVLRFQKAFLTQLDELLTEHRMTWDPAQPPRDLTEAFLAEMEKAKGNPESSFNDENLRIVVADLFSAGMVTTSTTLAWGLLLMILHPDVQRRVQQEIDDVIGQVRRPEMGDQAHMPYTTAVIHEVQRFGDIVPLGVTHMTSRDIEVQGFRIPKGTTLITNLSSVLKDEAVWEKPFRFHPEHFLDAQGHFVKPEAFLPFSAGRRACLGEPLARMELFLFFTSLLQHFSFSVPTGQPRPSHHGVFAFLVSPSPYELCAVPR
Chain of Thyrotropin-releasing hormone receptor (Homo sapiens) (P34981 whole entry, looked up): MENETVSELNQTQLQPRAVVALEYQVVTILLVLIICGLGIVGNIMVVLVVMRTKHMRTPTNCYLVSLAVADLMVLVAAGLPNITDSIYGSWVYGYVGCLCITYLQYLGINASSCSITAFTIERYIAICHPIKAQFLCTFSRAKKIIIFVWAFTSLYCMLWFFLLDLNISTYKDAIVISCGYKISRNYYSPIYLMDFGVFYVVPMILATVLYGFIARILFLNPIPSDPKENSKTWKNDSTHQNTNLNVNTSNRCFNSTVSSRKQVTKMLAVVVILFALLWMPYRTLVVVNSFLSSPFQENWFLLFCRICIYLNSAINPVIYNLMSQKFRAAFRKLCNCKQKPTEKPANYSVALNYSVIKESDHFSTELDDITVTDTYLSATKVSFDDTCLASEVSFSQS
Chain of Acetylcholinesterase (Homo sapiens) (P22303 whole entry, looked up): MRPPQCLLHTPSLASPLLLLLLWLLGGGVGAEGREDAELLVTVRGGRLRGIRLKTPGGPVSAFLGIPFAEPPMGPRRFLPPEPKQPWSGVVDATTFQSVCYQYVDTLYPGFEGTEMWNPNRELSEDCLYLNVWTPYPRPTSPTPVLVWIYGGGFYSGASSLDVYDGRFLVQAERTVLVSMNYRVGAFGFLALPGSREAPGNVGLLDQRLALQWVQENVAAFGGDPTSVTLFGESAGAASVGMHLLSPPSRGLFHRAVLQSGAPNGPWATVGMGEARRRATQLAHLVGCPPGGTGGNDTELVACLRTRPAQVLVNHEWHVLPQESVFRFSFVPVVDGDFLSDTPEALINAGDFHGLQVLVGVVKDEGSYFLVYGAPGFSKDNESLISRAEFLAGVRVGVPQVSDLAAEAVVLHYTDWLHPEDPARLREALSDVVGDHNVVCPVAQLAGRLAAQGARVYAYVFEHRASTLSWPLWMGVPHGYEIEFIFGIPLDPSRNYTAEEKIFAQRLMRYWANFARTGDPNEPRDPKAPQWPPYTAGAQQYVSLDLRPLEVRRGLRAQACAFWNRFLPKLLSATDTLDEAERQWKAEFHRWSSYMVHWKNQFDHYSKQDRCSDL
Chain of Nuclear receptor subfamily 1 group I member 2 (Rattus norvegicus) (Q9R1A7 whole entry, looked up): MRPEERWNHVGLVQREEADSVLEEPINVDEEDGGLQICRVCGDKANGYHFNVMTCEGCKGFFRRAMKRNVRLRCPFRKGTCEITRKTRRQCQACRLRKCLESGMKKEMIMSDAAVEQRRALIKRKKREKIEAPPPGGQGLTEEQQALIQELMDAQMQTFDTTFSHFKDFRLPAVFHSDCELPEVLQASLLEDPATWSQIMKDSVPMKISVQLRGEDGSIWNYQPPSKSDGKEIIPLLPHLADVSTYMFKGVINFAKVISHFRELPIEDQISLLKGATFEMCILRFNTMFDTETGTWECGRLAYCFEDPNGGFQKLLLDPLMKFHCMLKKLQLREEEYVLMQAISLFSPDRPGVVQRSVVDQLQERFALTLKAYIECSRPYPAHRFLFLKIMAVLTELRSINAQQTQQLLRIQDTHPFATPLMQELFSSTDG

| Compound | Potency [1] | outcome [2] | Potency [3] | outcome [4] | Potency [5] | Potency [6] | outcome [7] | Potency [8] | outcome [9] | Potency [10] | Potency [11] | Potency [12] | Potency [13] | Potency [14] | Potency [15] | Potency [16] | max activation [17] | outcome [18] | Potency [19] | Potency [20] |
| --- | --- | --- | --- | --- | --- | --- | --- | --- | --- | --- | --- | --- | --- | --- | --- | --- | --- | --- | --- | --- |
| Nc1ccc(Cc2ccc(N)cc2)cc1 | inactive | inactive | inactive | inactive | inactive | inactive | inactive | inactive | inactive | inactive | 60.1 µM (active) and inactive | inactive | inactive | inactive | inactive | inactive |  |  |  |  |
| O=[N+]([O-])c1ccc([As](=O)(O)O)cc1 | inactive | inactive | inactive | inactive | inactive | inactive | inactive | inactive | inactive | inactive | inactive | inactive | inactive | inactive | inactive |  | -0.802% (inactive) | inactive | inactive |  |
| COC(=O)NS(=O)(=O)c1ccc(N)cc1 | inactive | inactive | inactive |  |  | inactive | inactive | inactive | inactive | inactive | inactive | inactive |  | inactive | inactive | inactive |  |  |  | inactive |
| Cc1[nH]c(=O)n(C(C)(C)C)c(=O)c1Cl | inactive | inactive | inactive |  |  | inactive | inactive | inactive | inactive | inactive | inactive |  | inactive | inactive | inactive |  |  |  |  | inactive |
| CC1C=[C-]C=C1.[C-]#[O+].[C-]#[O+].[C-]#[O+].[Mn] | inactive | inactive | inactive |  |  | inactive | inactive | inactive | inactive | inactive | 54.5 µM (active) and 19.2 µM (active) |  | inactive | inactive | inactive | inactive |  |  |  | inactive |
| CCCCN(CCCC)SN(C)C(=O)Oc1cccc2c1OC(C)(C)C2 | inactive | inactive | inactive |  |  |  | inactive | 69.7 µM (active) | inactive | inactive | 62.1 µM (active) and inactive |  | 57.3 nM (active) and 894 nM (active) | 36.2 nM (active) and 564 nM (active) | 573 nM (active) and 3.56 µM (active) |  |  |  |  | inactive |
| O=S(=O)(c1ccc(O)cc1)c1ccc(O)cc1 | inactive | inactive | inactive | inactive | inactive |  | inactive | inactive |  | inactive | inactive | inactive | inactive | inactive | inactive |  |  |  |  | inactive |
| COC(=O)c1ccccc1C(=O)OC | inactive | inactive | inactive |  |  | inactive | inactive | inactive | inactive | inactive | inactive |  | inactive | inactive | inactive | inactive |  |  |  | inactive |
| O=NN1CCCC1 | inactive | inactive | inactive |  |  |  | inactive | inactive | inactive | inactive | inactive |  |  | inactive | inactive | inactive |  |  |  | inactive |
